Reference: PubChem BioAssay
The source made the active and inactive calls.

Key:
[1] = tested on: Human papillomavirus type 1a protein E7 (residues 44-93); test: HPV1a E7 fragment binders on microarrays, primary screen, biochemical, small-molecule microarray, residues 44-93, 635 nm fluorescence (AID 1108); settings: small-molecule microarray binding, fluorescence 635 nm; higher = more signal;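 also: E7 fragment applied at 1 µg/mL in TBST for 1 h at 4 C; score combines spot fluorescence with its signal to noise ratio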
[2] = modulators of HCV replicon luciferase signal, primary screen, HCV replication inhibitor project, Huh7 cells, luciferase reporter (AID 1109); settings: 48 h, higher = more signal;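 also: huh7 hepatoma cells harbouring a luciferase neomycin HCV replicon reporter; luciferase luminescence as measure of HCV replicon replication; test concentration not given here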
[3] = molecular target: Left-right determination factor 2 (Homo sapiens) (UniProt O00292); test: LEFTY2 binders on small-molecule microarrays, primary screen, biochemical, small-molecule microarray, 635 nm fluorescence scan (AID 1110); settings: LEFTY2 binding, higher = more signal
Left-right determination factor 2 (Homo sapiens), sequence (O00292 whole entry, looked up): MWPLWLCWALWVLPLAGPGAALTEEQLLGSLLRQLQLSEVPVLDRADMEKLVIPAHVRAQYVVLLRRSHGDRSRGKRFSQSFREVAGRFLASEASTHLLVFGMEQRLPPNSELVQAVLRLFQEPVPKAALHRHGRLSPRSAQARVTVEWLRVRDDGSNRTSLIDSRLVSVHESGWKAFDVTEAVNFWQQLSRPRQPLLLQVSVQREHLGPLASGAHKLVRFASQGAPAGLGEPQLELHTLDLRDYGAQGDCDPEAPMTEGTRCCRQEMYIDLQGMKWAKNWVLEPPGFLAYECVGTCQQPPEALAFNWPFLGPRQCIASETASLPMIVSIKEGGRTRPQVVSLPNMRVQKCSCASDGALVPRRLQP

[4] = molecular target: Calmodulin-1 (Homo sapiens) (UniProt P0DP23); test: CALM1 binders on microarrays, EGTA buffer, profiling panel, biochemical, small-molecule microarray, Cy5-labelled CALM1 (AID 1111); settings: Cy5-CALM1 binding fluorescence, higher = more signal;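 also: labelled calmodulin applied in Tris saline Tween buffer holding calcium plus EGTA and DTT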
[5] = molecular target: Calmodulin-1 (Homo sapiens) (UniProt P0DP23); test: calcium-bound CALM1 binders on microarrays, profiling panel, artefact control for SMM control-protein annotation, biochemical, small-molecule microarray, Cy5-labelled CALM1, plus calcium (AID 1112); settings: Cy5-CALM1 binding fluorescence, higher = more signal;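 also: score merges spot fluorescence with signal to noise from triplicate slides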
[6] = small-molecule microarray binders of probe aWnt5a, primary screen, biochemical, biotinylated probe, 635/667 nm fluorescence (AID 1113); settings: higher = more signal;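 also: score merges 667 nm fluorescence intensity with signal-to-noise per printed feature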
[7] = small-molecule microarray binders of probe aShh, primary screen, biochemical, biotinylated probe, 635/667 nm fluorescence (AID 1114); settings: higher = more signal;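 also: probe is biotin-labelled aShh protein from a stem cell growth factor screen; measures binding of labelled protein to compounds printed on the slide; score merges feature fluorescence at 667 nm with signal-to-noise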
[8] = small-molecule microarray binders of probe aNog, primary screen, biochemical, biotinylated probe, 635/667 nm fluorescence (AID 1115); settings: higher = more signal;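 also: probe is biotinylated aNog protein used at 0.15 µg/mL for 1 h at 4 C; z-score combines 667 nm fluorescence of each spot with its signal to noise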
[9] = molecular target: Torsin-1A-interacting protein 1 (Homo sapiens) (UniProt Q5JTV8); test: LAP1 binders from COS7 cell lysate, primary screen, small-molecule microarray, 635/667 nm fluorescence (AID 1116); settings: COS7-hLAP1 lysate binding, 635 nm fluorescence, higher = more signal
Torsin-1A-interacting protein 1 (Homo sapiens), sequence (Q5JTV8 whole entry, looked up): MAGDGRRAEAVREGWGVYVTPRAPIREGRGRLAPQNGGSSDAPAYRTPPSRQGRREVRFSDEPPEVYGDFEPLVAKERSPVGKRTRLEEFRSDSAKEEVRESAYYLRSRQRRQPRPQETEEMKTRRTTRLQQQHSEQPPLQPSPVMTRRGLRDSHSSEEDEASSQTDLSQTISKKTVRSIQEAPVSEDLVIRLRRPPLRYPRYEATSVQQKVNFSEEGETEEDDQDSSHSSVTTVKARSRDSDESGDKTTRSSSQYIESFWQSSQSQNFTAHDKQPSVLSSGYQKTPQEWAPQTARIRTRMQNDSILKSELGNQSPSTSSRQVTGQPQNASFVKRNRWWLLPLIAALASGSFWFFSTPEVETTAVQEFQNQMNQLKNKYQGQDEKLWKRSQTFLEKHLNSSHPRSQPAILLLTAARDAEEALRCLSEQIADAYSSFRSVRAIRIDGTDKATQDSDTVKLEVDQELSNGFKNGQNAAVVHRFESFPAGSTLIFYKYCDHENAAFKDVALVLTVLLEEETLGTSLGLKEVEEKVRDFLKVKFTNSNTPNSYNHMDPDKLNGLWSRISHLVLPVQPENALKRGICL

[10] = molecular target: Alpha-bungarotoxin (Bungarus multicinctus) (UniProt P60615); test: alpha-bungarotoxin binders on microarray, profiling panel, artefact control for SMM control protein annotation, biochemical, small-molecule microarray, Alexa647 label, 635/667 nm fluorescence (AID 1117); settings: alpha-BTX-A647 binding fluorescence, higher = more signal
Alpha-bungarotoxin (Bungarus multicinctus), sequence (P60615 whole entry, looked up): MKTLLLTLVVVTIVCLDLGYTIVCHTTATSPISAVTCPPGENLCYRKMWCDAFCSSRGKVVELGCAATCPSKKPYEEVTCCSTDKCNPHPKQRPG

Albumin (Bos taurus) = Albumin (Bos taurus) (UniProt P02769); test: bovine serum albumin binders on microarray, profiling panel, artefact control for SMM control protein annotation, biochemical, small-molecule microarray, Alexa647 label, 635/667 nm fluorescence (AID 1118); settings: BSA-A647 binding, fluorescence 635 nm, higher = more signal;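 also: score merges 667 nm emission intensity and signal-to-noise per printed compound spot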
Albumin (Bos taurus), sequence (P02769 whole entry, looked up): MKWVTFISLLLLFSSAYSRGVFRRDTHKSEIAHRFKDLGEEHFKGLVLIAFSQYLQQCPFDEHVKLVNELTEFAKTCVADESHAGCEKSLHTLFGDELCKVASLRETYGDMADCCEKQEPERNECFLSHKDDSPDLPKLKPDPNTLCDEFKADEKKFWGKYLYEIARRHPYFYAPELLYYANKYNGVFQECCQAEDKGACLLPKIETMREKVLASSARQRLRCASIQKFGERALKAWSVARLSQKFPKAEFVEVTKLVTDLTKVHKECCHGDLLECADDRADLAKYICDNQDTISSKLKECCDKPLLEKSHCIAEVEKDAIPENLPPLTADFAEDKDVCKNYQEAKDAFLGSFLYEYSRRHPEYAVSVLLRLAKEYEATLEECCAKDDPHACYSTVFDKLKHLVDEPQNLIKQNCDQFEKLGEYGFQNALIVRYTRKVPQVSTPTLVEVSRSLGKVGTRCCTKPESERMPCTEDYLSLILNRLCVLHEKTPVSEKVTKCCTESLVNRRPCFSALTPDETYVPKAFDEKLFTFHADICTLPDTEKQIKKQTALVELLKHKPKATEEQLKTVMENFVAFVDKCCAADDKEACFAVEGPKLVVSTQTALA

[11] = small-molecule microarray binders of probe aXIP, primary screen, biochemical, NeuroSMM set, 635/667 nm fluorescence (AID 1119); settings: higher = more signal, called active from +8 up or from −8 down;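 also: probe is the protein aXip251-270 applied at 1 µg/mL to compound-printed slides; binding of probe to printed compounds measured as 667 nm fluorescence plus signal to noise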
[12] = small-molecule binders of probe aNOTCH3, primary screen, biochemical, small-molecule microarray, 635/667 nm fluorescence (AID 1120); settings: higher = more signal;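 also: probe is a biotin-tagged antibody raised against NOTCH3 rather than NOTCH3 protein; score merges spot fluorescence near 667 nm with spot signal to noise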
[13] = small-molecule binders of probe aNOTCH2, primary screen, biochemical, small-molecule microarray, 635/667 nm fluorescence (AID 1121); settings: higher = more signal;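 also: score merges feature fluorescence read at 667 nm with its signal to noise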
[14] = molecular target: Carbonic anhydrase 2 (Homo sapiens) (UniProt P00918); test: CAII small-molecule binders, profiling panel, biochemical, small-molecule microarray, Alexa647-labelled CAII (AID 1122); settings: CAII-A647 binding fluorescence, higher = more signal
[15] = COS7 lysate on small-molecule microarray, probe aHis, 635 nm (AID 1123); settings: COS7 cell lysate, fluorescence, higher = more signal;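 also: z-score combines 667nm fluorescence intensity with signal-to-noise per printed compound spot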
[16] = compound binding in COS7 lysate, probe aLAP1, primary screen, cell lysate, small-molecule microarray (AID 1124); settings: probe aLAP1, fluorescence, higher = more signal;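 also: lysate comes from COS7 cells expressing LAP1 and is applied at 0.3 µg/mL; score merges spot fluorescence near 667 nm with signal-to-noise over triplicate slides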
Sam68 (KHDRBS1) = test: Sam68 small-molecule binders, primary screen, biochemical, small-molecule microarray, 635 nm fluorescence (AID 1125); settings: small-molecule microarray binding, higher = more signal;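 also: score merges 667 nm channel intensity with signal to noise over triplicate slides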
[17] = tested on: Chordin-like protein 2 (CHRDL2); test: CHRDL2 small-molecule binders, primary screen, biochemical, small-molecule microarray, 635 nm fluorescence (AID 1126); settings: small-molecule microarray binding, fluorescence 635 nm; higher = more signal;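 also: printed compound slides probed with Chrdl2 protein at 4 µg/mL for 1 h at 4 C; score merges 667 nm emission intensity with signal to noise over three replicate slides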
[18] = molecular target: Concanavalin-A (Canavalia ensiformis) (UniProt P02866); test: ConA small-molecule binders, primary screen, artefact control for SMM control protein annotation, biochemical, small-molecule microarray, Alexa647 label, 635 nm (AID 1127); settings: ConA-A647 binding fluorescence, higher = more signal;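 also: z combines 667 nm emission intensity with signal-to-noise across three replicate slides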
Concanavalin-A (Canavalia ensiformis), sequence (P02866 whole entry, looked up): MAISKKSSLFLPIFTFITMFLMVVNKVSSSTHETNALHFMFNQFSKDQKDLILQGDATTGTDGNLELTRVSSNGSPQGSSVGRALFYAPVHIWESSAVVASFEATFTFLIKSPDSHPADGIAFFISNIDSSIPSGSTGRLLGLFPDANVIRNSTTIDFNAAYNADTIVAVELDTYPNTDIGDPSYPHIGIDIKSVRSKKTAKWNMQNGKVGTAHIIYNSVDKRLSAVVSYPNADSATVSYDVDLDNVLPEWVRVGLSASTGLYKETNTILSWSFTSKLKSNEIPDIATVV

SMILES | composite z-score [1] | z-score [2] | composite z-score [3] | composite z-score [4] | composite z-score [5] | composite z-score [6] | composite z-score [7] | composite z-score [8] | composite z-score [9] | composite z-score [10] | composite z-score (Albumin (Bos taurus)) | composite Z-score [11] | composite z-score [12] | composite z-score [13] | composite z-score [14] | composite z-score [15] | composite z-score [16] | composite z-score (Sam68 (KHDRBS1)) | composite z-score [17] | composite z-score [18]
O=c1cccc(-c2ccco2)o1 | 0.582 | -0.574 | 0.758 | -0.221 | -1.23 | -0.0179 | 0.0952 | -0.0563 | 0.18 | 0.738 | 0.167 | 0.207 (inactive) | 0.0522 | -0.127 | 0.25 | 0.193 | 0.462 | 0.969 | 1.05 | 0.495
O=C(NCCN1CCOCC1)[C@@H]1c2ccccc2C(=O)N(Cc2ccccc2)[C@H]1c1ccc(CO)cc1 | -0.639 | -0.887 | -1.45 | 0.446 | -1 | -0.219 | 0.214 | -0.224 | -1.47 | -1.06 | 0.16 | 0.283 (inactive) | -0.272 | -0.116 | 0.688 | 0.392 | -0.274 | -0.673 | -1.38 | 0.581
C=C[C@@H](OC)[C@H](OC(=O)Nc1ccc(SC)cc1)c1ccc(OCCO)cc1 | 1.44 | 0.462 | 0.0128 | 0.469 | -0.0827 | -0.0735 | 0.0639 | 0.36 | 1.03 | 1.36 | 0.687 | 0.0939 (inactive) | 0.23 | -0.101 | 0.361 | 1.89 | 0.35 | 1.34 | 0.207 | 0.89
C=C(COC)/C(=C/C[C@@H](OC(C)=O)c1ccc(CO)o1)c1cc(C(=O)OC)ccc1OC | 0.531 | -1.45 | -0.0379 | -0.177 | -0.9 | -0.096 | 0.479 | 0.184 | -0.315 | 0.202 | -0.418 | 0.615 (inactive) | -0.0647 | -0.133 | 0.579 | 0.694 | 0.662 | 0.246 | -0.228 | 0.581
COCCOC(=O)N1C(=O)[C@@]2(c3ccccc31)[C@H](c1ccc(OCCO)cc1)N1[C@H](c3ccccc3)[C@H](c3ccccc3)OC(=O)[C@H]1[C@@H]2C(=O)N1CCCCCCC1 | 1.52 | -1.56 | 1.83 | 3.21 | 1.79 | 1.61 | 3.26 | 3.73 | 5.85 | 5.03 | 0.915 | 7.84 (inactive) | 2.31 | 1.18 | 1.08 | 5.33 | 1.22 | 1.35 | 1.7 | 1.24
CCOC(=O)C[C@H]1[C@H](OC(=O)c2cc3ccccc3oc2=O)[C@@H](NC(=O)c2ccc3ccccc3c2)c2cc(OCCCO)ccc2N1C(=O)Cc1ccc(OC)cc1 | 1.16 | -1.6 | 0.763 | 0.31 | -0.239 | -0.0648 | 0.0588 | -0.0047 | 0.546 | 0.259 | 0.684 | -0.0384 (inactive) | -0.0377 | -0.0131 | 0.265 | 1.69 | 0.241 | 0.692 | 0.453 | 0.69
CCOC(=O)C1=CCC(c2ccco2)N(S(=O)(=O)c2ccc(C)cc2)C1 (stereo not given) | 1.36 | -2.3 | 0.297 | 0.921 | 0.0331 | 0.0279 | 0.0048 | -0.423 | 0.761 | 0.818 | 0.769 | 0.204 (inactive) | 0.196 | 0.0006 | 0.581 | 1.48 | 0.509 | 1.22 | 0.388 | 0.956
NCCCCCNC(=O)[C@@H]1C[C@@H]2C(=O)N3CCC[C@H]3C(=O)N2[C@@H]1c1ccc(O)cc1 | 1.31 | -0.837 | 0.732 | 1.09 | 1.12 | 0.216 | 0.163 | -0.477 | 1.05 | 0.494 | 0.539 | -0.213 (inactive) | 0.0496 | 0.0214 | 0.442 | 1.19 | 0.666 | 0.776 | 0.466 | 0.893
CN1C(=O)C2C(C1=O)C1C=C(CCCO)C2C(C2CC2)N1Cc1cc2c(cc1Br)OCO2 (stereo not given) | 0.295 | -0.734 | 0.285 | 0.508 | 0.724 | -0.0462 | 0.0893 | 1.21 | 1.33 | 1.58 | 0.984 | 1.32 (inactive) | 0.201 | -0.0097 | 0.756 | 2.63 | 1.25 | 1.18 | 0.0995 | 0.738
CC(C)C[C@@H]1NC(=O)[C@H]2C[C@@H](C(=O)NCCCCCN)[C@@H](c3cccc(OCCO)c3)N2C1=O | -1.01 | 0.335 | -0.0189 | 0.331 | 0.422 | -0.103 | -0.138 | -0.157 | 2.08 | 1.03 | 0.299 | 1.26 (inactive) | -0.495 | -0.146 | 0.695 | 1.27 | 1.16 | 0.166 | 0.292 | 0.661
COCCOC(=O)N1C(=O)[C@@]2(c3cc(C#CCNC(N)=O)ccc31)[C@H](c1ccc(OCCO)cc1)N1[C@H](c3ccccc3)[C@H](c3ccccc3)OC(=O)[C@H]1[C@@H]2C(N)=O | 1.33 | -0.106 | 0.437 | 0.741 | 0.585 | -0.089 | 0.225 | 0.54 | 0.803 | 0.667 | 0.319 | 0.658 (inactive) | 0.116 | -0.01 | 0.264 | 1.13 | 0.439 | 1.13 | 0.457 | 1.08
